# Experimental data: PMC4336329 (PLoS ONE, 2015)
# Hit rate of the full screen: of about 310,000 compounds, about 14,000 (4.5%) showed an effect of 50% or more. The effect is printed as a negative number. The sample as a whole holds a higher share of strong results than the screen did.
# Target: human ether-à-go-go-related gene (hERG) potassium channel (human, UniProt Q12809)
# Assay: primary screen, population patch clamp on CHO cells stably expressing hERG; higher = less effect of the substance
# 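Further: peak tail current of the secondary pulse compared with the same well before compound.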
# human ether-à-go-go-related gene (hERG) potassium channel, sequence (Q12809 whole entry, looked up): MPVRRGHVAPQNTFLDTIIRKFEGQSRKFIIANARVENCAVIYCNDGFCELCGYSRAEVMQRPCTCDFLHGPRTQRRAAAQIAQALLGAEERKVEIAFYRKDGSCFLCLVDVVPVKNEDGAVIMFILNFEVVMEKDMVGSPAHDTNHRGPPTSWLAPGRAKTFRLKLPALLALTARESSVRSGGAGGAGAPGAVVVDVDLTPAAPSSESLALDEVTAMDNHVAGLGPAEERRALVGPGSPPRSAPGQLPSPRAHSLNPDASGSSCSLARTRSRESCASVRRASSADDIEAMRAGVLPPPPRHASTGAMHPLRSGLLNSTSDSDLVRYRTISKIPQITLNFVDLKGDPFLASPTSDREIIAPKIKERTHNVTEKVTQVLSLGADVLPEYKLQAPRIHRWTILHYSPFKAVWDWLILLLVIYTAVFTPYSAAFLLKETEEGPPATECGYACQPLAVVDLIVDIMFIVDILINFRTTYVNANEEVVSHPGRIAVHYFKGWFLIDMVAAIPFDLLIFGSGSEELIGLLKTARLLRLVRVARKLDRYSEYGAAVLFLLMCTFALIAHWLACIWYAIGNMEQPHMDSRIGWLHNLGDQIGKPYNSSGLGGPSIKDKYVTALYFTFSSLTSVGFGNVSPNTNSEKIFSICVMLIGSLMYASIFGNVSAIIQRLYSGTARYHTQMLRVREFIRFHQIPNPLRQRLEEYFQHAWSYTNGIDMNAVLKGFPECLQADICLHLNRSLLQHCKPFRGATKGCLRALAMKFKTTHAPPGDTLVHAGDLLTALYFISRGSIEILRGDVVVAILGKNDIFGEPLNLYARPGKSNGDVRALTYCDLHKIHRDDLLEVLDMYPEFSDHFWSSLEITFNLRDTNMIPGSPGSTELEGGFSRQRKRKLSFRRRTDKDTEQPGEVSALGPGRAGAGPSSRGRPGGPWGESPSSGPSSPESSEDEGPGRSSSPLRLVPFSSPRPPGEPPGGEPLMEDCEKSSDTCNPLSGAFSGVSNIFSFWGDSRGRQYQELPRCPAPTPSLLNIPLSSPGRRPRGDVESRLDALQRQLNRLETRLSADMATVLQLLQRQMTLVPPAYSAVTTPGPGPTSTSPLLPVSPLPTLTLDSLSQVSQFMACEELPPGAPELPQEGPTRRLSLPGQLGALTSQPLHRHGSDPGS
row,SMILES,"hERG current change (%, negative = inhibition) at 10uM [%]"
1,CCN(CC)CCn1c2c(c(SCC(=O)Nc3ccc4c(c3)OCO4)nc1=O)CCC2,-39.2
2,CCCCCCCNC(=O)C1(CC2CC(c3ccc(Cl)cc3)=NO2)CCN(C(=O)C2(C)CC2)CC1 (stereo not drawn),-55.8
3,COc1ccc(CN(C)C(=O)Cn2ccc(NC(=O)OCc3ccccc3)nc2=O)cc1OC,-20.4
4,O=C(Cn1ncc2c1-c1ccccc1OC2)N1CCN(Cc2ccccc2)CC1,-68.5
5,CCOC(=O)C1CCN(C(=O)CN(c2cccc(C(F)(F)F)c2)S(C)(=O)=O)CC1,-25.9
6,COc1ccc(C2=NN(C(=O)COC(=O)c3ccc(NC(=O)CC#N)cc3)C(c3ccco3)C2)cc1 (stereo not drawn),5.24
7,CCOC(=O)C1=C(CSc2n[nH]c(N)n2)NC(=O)NC1C (stereo not drawn),3.79
8,COc1ccc(C2CC(c3ccc(C)o3)=NN2C(C)=O)cc1 (stereo not drawn),7.14
9,O=C(CSc1cn[nH]n1)Nc1ccccc1C(F)(F)F,8.13
10,CN(C)S(=O)(=O)c1ccc(N2CCCC2)c(C(=O)Nc2nc(-c3cc(F)ccc3F)cs2)c1,0.334
11,O=C(O)c1cc([N+](=O)[O-])ccc1N1CCCCC1,-1.28
12,OC(C#CCN1CCCC1)(c1ccccc1)c1cccc(F)c1 (stereo not drawn),-16.7
13,CCn1cc(CN2CCC(C(=O)Nc3cccc(-c4cccc(OC)c4)c3)CC2)cn1,-49.8
14,O=C(c1cc(=O)[nH]c2ccc(Br)cc12)N1CCC2(CC1)OCCO2,12.6
15,COc1cccc(COc2ccc3c(C)c(Cc4ccccc4)c(=O)oc3c2)c1,6.98
16,CC(NCCOc1ccccc1F)C(=O)Nc1ccc(S(N)(=O)=O)cc1 (stereo not drawn),13.4
17,OCC1(Cc2ccc(F)cc2)CCCN(CCCC(F)(F)F)C1 (stereo not drawn),-22.3
18,CCCc1cc(=O)[nH]c(SCC(=O)N2CCN(c3ccc(F)cc3)CC2)n1,-15.2
19,Cc1ccc(C)c(N2CCN(CCCNC(=O)Cn3c(=O)c4cccn4c4cccnc43)CC2)c1,-59.6
20,Nc1c2c(nc3ccccc13)CCN(Cc1ccccc1)C2,-56.1
21,CCOc1ccc(C(C(=O)NC2CCCCC2)N(C(=O)Cc2cccs2)c2ccc(-n3cnnn3)c(OC)c2)cc1 (stereo not drawn),-15.7
22,O=S(=O)(NCc1ccc2c(c1)OCO2)c1cccc(S(=O)(=O)N2CCOCC2)c1,10.6
23,O=c1c2ccccc2nc2c3ccccc3c(NCc3cccnc3)nn12,-25.5
24,CC(C)N(Cc1cnn(C)c1)Cc1nc(-c2ccc(Cl)cc2)no1,3.63
25,O=C(NCc1cccnc1)C1CCN(S(=O)(=O)c2cccc(C(F)(F)F)c2)CC1,2.69
26,Cc1cc(C)c(C)c(S(=O)(=O)N2CCN(c3ncnc4ccccc34)CC2)c1C,-4.67
27,CNc1nc(NN)nc(Nc2ccccc2)n1,9.76

row,SMILES,"hERG current change (%, negative = inhibition) at 10uM [%]"
1,CC(C(=O)Nc1ccc(C#N)cc1)N(C)CC(=O)Nc1ccccc1Br (stereo not drawn),-17
2,CCCCOc1ccccc1C(=O)NCCCCCC(=O)O,10.3
3,Cc1ccccc1NC(=O)CSc1nc2ccccc2c2nc(CCn3cncc3C)nn12,-55.6
4,O=C(O)c1cccc(-n2cccc2/C=N/O)c1,11.4
5,CCOc1cc2sc(N3CCC(C(=O)NCCCN4CCCC4=O)CC3)nc2cc1Br,-60.5
6,COc1cccc(CCNC(=O)CC2C(=O)NCCN2CC(C)(C)C)c1 (stereo not drawn),15.8
7,O=C(CCC1N=C2c3ccccc3N=C(SCc3ccccc3Cl)N2C1=O)NCc1ccco1 (stereo not drawn),-32.4
8,S=C(NCc1ccco1)N1CCN(C/C=C/c2ccccc2)CC1,-56.2
9,Cl.OCCN1CCN(CC(O)COc2ccc(-c3ccccc3)cc2)CC1 (stereo not drawn),-45.9
10,COc1ccc(C=C(c2nc3ccccc3s2)c2nc3ccccc3s2)cc1O,3.94
11,Cc1sc(N)c(C(=O)c2ccccc2)c1C,9.41
12,CCCCNC(=O)c1cc2ccccc2s1,10.8
13,C=CCNC(=O)CN1CCC(n2nnc3cc(C(F)(F)F)ccc32)CC1,-50.7
14,O=C(NCC1(N2CCCCC2)CCCCC1)c1cccc(S(=O)(=O)Nc2ccc(F)cc2)c1,-64
15,O=S(=O)(c1ccc(OCC(O)CN2CCN(c3ccccc3O)CC2)cc1)N1CCOCC1 (stereo not drawn),-6.91
16,CCOC(=O)c1cnc2ccc(C)cc2c1Sc1ccccc1C(=O)OC,-2.26
17,O=C(c1ccco1)N1CCN(Cc2nnc(-c3cccc(Br)c3)o2)CC1,-62.2
18,COc1ccccc1N1CCN(C/C(C)=C/c2ccccc2)CC1,-63.4
19,CCCCOc1nc2ccccc2nc1NS(=O)(=O)c1ccc(F)cc1,-5.01
20,O=C1c2cccc3c([N+](=O)[O-])ccc(c23)C(=O)N1c1ccc(Cl)cn1,0.201
21,CCN(CC)S(=O)(=O)c1ccc(OC)c(NC(=O)CSc2ccccc2)c1,-72.9
22,CC1CN(S(=O)(=O)c2ccc(C(=O)N3CCc4ccccc43)cc2)CC(C)O1 (stereo not drawn),15.9
23,CCN(CC(=O)NCc1ccc(F)cc1)C(=O)CCNS(=O)(=O)c1cccc(C)c1,-51.9
24,O=C(COC(=O)c1c2c(nc3ccccc13)CCCC2)Nc1ccc2c(c1)OCO2,3.1
25,CCN(Cc1ccccc1)C(=O)CCS(=O)(=O)c1ccc2c(c1)n(C)c(=O)c(=O)n2C,-15
26,Cn1ccc(NS(=O)(=O)c2cc(Br)ccc2Br)n1,0.158
27,CCOc1cc(/C=N/NC(=O)Cc2ccc(C(F)(F)F)cc2[N+](=O)[O-])c(Br)cc1OC,8.3
